Compound activity (PubChem BioAssay)
Most compounds without a hit are left out; they make up all but 8.1% or so of the library.
Epigenetic derep – epigenetic control regulation, reporter derepression; 280,000 compounds, 0.2% hits; AID 1865; murine LDR cells, GFP reporter derepression, 30 h; Potency, µM (titrated, usually from 53.9 µM), inactives show top-dose GFP activation, actives largely listed as activators; note: % of control where 0% means no effect; nearly all actives have a fitted effect of over 60% in size
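Reporter derepression read as number of fluorescent GFP-positive objects, 20-120 um in size, counted by laser-scanning cytometer. Mouse LDR line with an epigenetically silenced CMV-GFP locus; compound incubation 30 h, 37 C.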
RORgamma inh – blocks mouse ROR gamma transcriptional activity. Drosophila S2 Gal4-RORgamma UAS-luciferase reporter, 20 h. Potency, µM (titrated, usually from 53.6 µM), inactives show at the top dose activity change, negative = inhibition, actives largely listed as inhibitors. 310,000 compounds, 5.4% hits; note: % is set by controls: 0 for no effect and ±100 for the full control effect; nearly all actives have a fitted effect of over 60% in size
Target sequence (P51450 whole entry, looked up, the tested form may be a part): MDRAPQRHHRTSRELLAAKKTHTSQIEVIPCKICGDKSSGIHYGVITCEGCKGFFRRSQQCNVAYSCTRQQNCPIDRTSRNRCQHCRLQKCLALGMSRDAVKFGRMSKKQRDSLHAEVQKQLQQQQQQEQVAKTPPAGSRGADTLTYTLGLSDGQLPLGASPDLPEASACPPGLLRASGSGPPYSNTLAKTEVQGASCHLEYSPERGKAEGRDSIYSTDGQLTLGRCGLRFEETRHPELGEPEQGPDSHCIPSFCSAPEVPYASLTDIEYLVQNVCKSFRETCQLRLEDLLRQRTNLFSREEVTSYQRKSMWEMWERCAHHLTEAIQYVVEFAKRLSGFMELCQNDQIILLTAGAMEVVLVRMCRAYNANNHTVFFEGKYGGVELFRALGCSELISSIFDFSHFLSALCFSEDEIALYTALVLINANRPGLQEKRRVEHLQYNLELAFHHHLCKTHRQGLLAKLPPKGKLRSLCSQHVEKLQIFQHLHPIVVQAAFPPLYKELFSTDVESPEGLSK
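Drosophila Schneider cells stably carrying a metallothionein-driven Gal4 DBD–ROR gamma fusion and a UAS-Photinus luciferase reporter were exposed to compound for 1 hr, then induced with copper sulfate (700 uM final) for 20 hr at ambient temperature before luminescence reading.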
PINK1 expr mod – modulators of PINK1 expression; PINK1 immunofluorescence, high-content cytometry, 24 h; 410,000 compounds, 0.2% hits; Potency, µM (series often up to 76.6 µM), for inactives: top-dose activation (PINK1 increase), usual class: activators; active = well fitted activation curve with a large enough effect; inconclusive = small, poorly fitted or top-dose-only effect; cell line not stated here; note: % of control where 0% means no effect; nearly all actives have a fitted effect of over 65% in size
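Measures PINK1 amount and localization on or inside mitochondria by immunofluorescence. Stable cells get compounds at 5 concentrations for 24 hours before fixation and staining; CCCP controls included.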
ClpP mod – qHTS Assay for Activators of ClpP; 340,000 compounds, 1.9% hits; purified B. subtilis ClpP, FRET peptide cleavage, 20 min; Potency, µM (highest dose often 57.5 µM), inactives show top-dose activity change, negative = active; ATP-dependent Clp protease proteolytic subunit (Bacillus subtilis (strain 168)), P80244; active = well fitted falling curve with a large enough effect; inconclusive = small, poorly fitted or top-dose-only effect; inactive = no such curve, though single readings can be large or run the other way; note: the source files actives as falling curves though it sought activators and does not explain the sign; nearly all actives have a fitted effect of over 65% in size
Target sequence (P80244 whole entry, looked up): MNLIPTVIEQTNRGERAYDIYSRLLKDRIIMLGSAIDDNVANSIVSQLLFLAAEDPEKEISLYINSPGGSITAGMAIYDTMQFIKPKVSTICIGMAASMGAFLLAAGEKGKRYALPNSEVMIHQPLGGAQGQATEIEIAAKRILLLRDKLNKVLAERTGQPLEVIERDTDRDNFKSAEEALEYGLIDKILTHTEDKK
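Buffer: 100 mM Tris/HCl pH8, 100 mM KCl, 0.05% low protease BSA, 2.5% glycerol, 0.01% Tween-20. ClpP 10 microg/mL final; 20 min RT; delta FRET normalized to ADEP and DMSO controls.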
Sfp inh – Sfp phosphopantetheinyl transferase inhibition. Q9F4F7. Biochemical Sfp PPTase activity, qHTS. Potency, µM, for inactives: largest response in the series, negative = inhibition, most hits filed as inhibitors. 310,000 compounds, 3.5% hits. AID 1490;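 note: the enzyme is Sfp with the accession as filed and its product quenches rhodamine fluorescence; 0% = enzyme reaction without inhibitor and -100% = no enzyme wells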
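Fluorescence-quenching assay with 15 nM Sfp, 5 uM rhodamine-CoA and 12.5 uM BHQ-2-labelled ybbR peptide in pH 7.6 Hepes/MgCl2 buffer. Enzyme was pre-incubated with compound for 15 min at room temperature. Rate was taken from the 30-min fluorescence change (525/598 nm).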
Gal4-VP16 FLuc – inhibits Gal4-VP16 luciferase reporter, ROR gamma counter-screen; Drosophila S2 Gal4-VP16 UAS-luciferase, luminescence, 20 h; Potency, µM (series often up to 53.6 µM), for inactives: at the top dose activity, negative = inhibition, hits mostly inhibitors; 310,000 compounds, 3.5% hits;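 note: Gal4-VP16 expression switched on by copper sulfate through the metallothionein promoter; % is set by controls: 0 for no effect and ±100 for the full control effect; nearly all actives have a fitted effect of over 50% in size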
* marks the source's active call; other numbers are inactive results; ? = inconclusive; . = no result given; [ ] = remark or other dose. Unless noted, calls come from the whole dose curve; as a rule, active = well fitted curve in the direction sought with a large enough effect; inconclusive = small, poorly fitted or top-dose-only effect, or another doubt; inactive = no such curve, though single readings can be large; an effect the other way counts as inactive or inconclusive. Potency is the fitted concentration of half-maximal effect.

SMILES	Epigenetic derep	RORgamma inh	PINK1 expr mod	ClpP mod	Sfp inh	Gal4-VP16 FLuc
CCCN(CCC)S(=O)(=O)c1ccc(C(=O)Nc2nnc(COC)o2)cc1	-2.9%	0.562µM*	1.7%	1.1%	14.5%	2.24µM*
CC(=O)Nc1ccc(Nc2nc3ccc(Cl)cc3n3cnnc23)cc1	1.6%	.	-0.1%	-2.7%	.	.
Cc1cc(C(=O)Nc2nc(-c3ccccn3)cs2)ccc1[N+](=O)[O-]	-2.2%	1.12µM*	3.2%	.	7.8%	2.82µM*
CCc1ccc(C(=O)CC2(O)C(=O)N(CCc3ccccc3)c3ccc(Cl)cc32)cc1 (stereo not drawn)	11.5%	.	14.2%	-2.7%	.	.
O=c1cc[nH]c2c(C(F)(F)F)cccc12	-2.0%	-41.6%	-0.6%	28.2µM*	11.7%	8.3%
O=P(c1ccccc1)(c1ccccc1)C(c1ccco1)N1CCOCC1 (stereo not drawn)	3.9%	2.24µM*	-0.6%	1.2%	20.1%	4.8%
Cc1ccccc1OCCSc1nc2ccc(NC(=O)c3cccc(F)c3)cc2s1	-1.6%	.	7.0%	22.4µM*	.	.
O=C(COC(=O)c1ccc(S(=O)(=O)NCc2ccco2)cc1)Nc1ccccc1	.	.	-0.4%	1.7%	.	.
C=CCNC(=S)N/N=C/c1ccc(OCc2ccccc2Cl)cc1	-0.1%	0.794µM*	16.4%[38.3 µM]	17.1%	12.9%	1.58µM*
COc1ccc(NC2=NCCC2)cc1	1.1%	-0.4%	0.5%	-1.6%	13.2%	-4.4%
Cc1ccc(OCc2ccc(-c3nc(C#N)c(NCc4cccnc4)o3)o2)cc1	-0.5%	.	0.2%	35.5µM*	.	.
Cc1cccc(S(=O)(=O)Nc2ccc(-c3nc4ccc(C)cc4s3)cc2)c1	-3.0%	5.62µM*	12.3%	-3.3%	-12.9%	-25.3%
Cc1cc(C)n2[nH]c(=O)c(N=Nc3cccc(Cl)c3)c2n1	-1.6%	8.91µM*	1.3%	-1.3%	-22.2%	0.7%
CCCn1c(C)nc2c(N(CCN(CC)CC)CCN(CC)CC)nc(C)nc21	-0.2%	0.0%	.	.	24.6%	-0.5%
c1csc(-c2nc(NCCCN3CCOCC3)c3ccccc3n2)c1	.	11.9%	-1.8%	35.5µM*	3.2%	-11.6%
CCCCOC(=O)c1sc2nc(N3CCOCC3)c3c(c2c1N)CC(C)(C)OC3	2.9%	29.7%	1.5%	3.0%	?	-9.8%
Cc1nn(CC(=O)NCc2ccccc2Cl)c(=O)c2cccn12	2.4%	.	0.1%	-1.9%	.	.
CC(=O)Nc1ccc(S(=O)(=O)NNC(=O)c2cc3c4ccccc4n(C)c3s2)cc1	-1.2%	-20.1%	2.5%	28.2µM*	11.8%	?
C/C(=N\NC(=O)c1ccc(O)cc1)c1ccc(N2CCOCC2)cc1	-0.2%	1.78µM*	-0.5%	.	-4.9%	?
COc1cccc(CN2CCC(n3cc(C(=O)N4CCCCC4)nn3)CC2)c1OC	.	.	-1.0%	.	.	.
NC(=O)c1cc(S(=O)(=O)NCC2CCC(C(=O)Nc3ccc(Cl)cc3)CC2)cs1 (stereo not drawn)	-0.1%	.	1.6%	1.4%	.	.
O=c1oc2ccccc2cc1-c1cn2cc(Cc3ccc(Cl)cc3)sc2n1	4.8%	.	0.6%	-7.6%	.	.
CC1=Nc2ccc(C)c3nc(C)cc(c23)N1c1ccc(C)cc1	.	.	0.3%	-16.8%	.	.
Cc1cc(C)cc(Nc2nc3ccccc3nc2-n2nc(C)cc2C)c1	-3.1%	.	0.0%	-6.6%	.	.
Cc1cc(N/N=C/c2ccc(O)cc2O)nc(-n2nc(C)cc2C)n1	6.3%	1µM*	3.7%	-3.3%	8.0%	0.708µM*
SMILES	Epigenetic derep	RORgamma inh	PINK1 expr mod	ClpP mod	Sfp inh	Gal4-VP16 FLuc
COc1cn(CC(=O)Nc2ccccc2)c(CN2CCCCC2)cc1=O	-0.2%	.	0.2%	0.0%	.	.
COc1ccc(OC)c(C2=NNC(=NCc3ccc4c(c3)OCO4)SC2)c1	-1.1%	-7.2%[10 µM]	1.3%	.	-0.3%	1.2%
Cc1ccc(C2C=C(c3ccccc3)Nc3nc(N4C(=O)CCC4=O)nn32)cc1 (stereo not drawn)	-0.1%	16.1%	-0.4%	.	-18.5%	4.9%
Cc1cccc(NC(=O)CSc2cc(C)c(C#N)c3nc4ccccc4n23)c1	?	0.794µM*	6.7%	-7.6%	-11.8%	?
CC(C)(C)C(=O)N1CCC[C@H]1C(O)(c1ccccc1)c1ccccc1	2.1%	?	-2.4%	-3.6%	-6.4%	22.4µM*
Cc1cc(=O)c2c(O)c(O)ccc2o1	-1.8%	-41.2%	-2.2%	-10.8%	79.4µM*	-3.3%
Cc1cccc(NC(=S)N/N=C(\c2ccccc2)C(C)C)c1	0.0%	4.47µM*	3.5%	.	-12.4%	?
S=c1[nH]nc(-c2ccc3c(c2)OCO3)n1-c1ccccc1	0.0%	8.91µM*	-2.6%	?	-2.6%	11.2µM*
Cc1cc(OCC(=O)N(C(C)C)C(C)C)ccc1Cl	-0.6%	1.58µM*	7.4%	0.4%	2.2%	?
Cc1c(C(=O)NCC(C)(C)N2CCOCC2)cnn1-c1nccc(-c2cccs2)n1	.	.	1.2%	.	.	.
O=C(O)c1ncn(Cc2ccc(Br)cc2)c1C(=O)O	-0.2%	-0.2%	4.9%	.	50.1µM*	-4.3%
Cc1ccc(OCc2nnc(SCC(=O)c3cccc([N+](=O)[O-])c3)n2C)cc1	0.9%	2µM*	?	-1.1%	?	?
O=C(Nc1cc(Cl)cc(Cl)c1)c1ccc(F)c(S(=O)(=O)N2CCc3ccccc32)c1	3.5%	.	-2.0%	-17.1%	.	.
Cc1ccc(NC(=O)CN2C(=O)S/C(=C\c3cc(Cl)c(OCC(=O)O)c(Cl)c3)C2=O)cc1	.	19.9%[1.91 µM]	3.1%	-3.8%	50.1µM*	-4.7%
Cc1cc(C)c(C#N)c(SCC(=O)Nc2ccc(S(=O)(=O)Nc3ncccn3)cc2)n1	.	8.91µM*	-0.2%	1.2%	10.2%	12.6µM*
CC(=O)Nc1ccc(C(=O)n2cnc3cc(C)c(C)cc32)cc1	-1.5%	18.6%	-1.8%	0.6%	8.8%	-5.2%
CC1(C)Cc2c(sc(NC(=O)C(=O)NCCCN3CCOCC3)c2C#N)CO1	.	-2.8%	-1.1%	?	15.8µM*	-10.8%
COc1ccc(C2NC(=O)NC(C)=C2C(=O)Nc2cc(C)cc(C)c2)c(OC)c1 (stereo not drawn)	0.0%	.	0.0%	-1.9%	.	.
O=C(O)C(SC(C(=O)O)c1ccccc1)c1ccccc1 (stereo not drawn)	.	.	1.7%	28.2µM*	.	.
CCOc1cc(C(=S)N2CCOCC2)ccc1OC(=O)c1ccccc1	.	20.7%	-0.6%	0.5%	79.4µM*	-10.0%
CSCc1nnc(NC(=O)c2ccc(S(=O)(=O)N(C)C)cc2)o1	-2.6%	2µM*	1.4%	-1.6%	?	5.01µM*
O=C(COc1ccc(Br)cc1)Nc1ccc(C(=O)OC2CCCCC2)cc1	0.0%	.	0.7%	-1.2%	.	.
N#Cc1ccc(NC(=O)COCc2cc(-c3ccc(F)cc3)on2)cc1	0.0%	.	-0.8%	0.9%	.	.
